Assay results published in PubChem BioAssay AID1619 (SRMLSC, 2009).
The whole screen tested about 220,000 compounds, of which about 830 (0.38%) were called active.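 Rule for the calls: active = compound inhibiting the enzyme by more than half at any dose during confirmatory dose-response retesting; inconclusive = strong single-dose inhibitors picked by rank but not retested; inactive = the rest.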 The list is a sample of the results. Results with a measured potency or affinity are listed apart.

What follows are molecules tested against Leucine aminopeptidase (Plasmodium falciparum (isolate 3D7)) (UniProt Q8IL11) (assay: P. falciparum M17LAP inhibitors, primary screen, biochemical, fluorogenic H-Leu-NHMec substrate, 1536-well (AID 1619;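 note: plate controls were full reaction with DMSO carrier for no effect and no enzyme background for full effect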)). Details: recombinant M17LAP, H-Leu-NHMec fluorogenic kinetic assay; at 30 µM; stronger effect = higher value.
Chain of Leucine aminopeptidase (Plasmodium falciparum (isolate 3D7)) (Q8IL11 whole entry, looked up): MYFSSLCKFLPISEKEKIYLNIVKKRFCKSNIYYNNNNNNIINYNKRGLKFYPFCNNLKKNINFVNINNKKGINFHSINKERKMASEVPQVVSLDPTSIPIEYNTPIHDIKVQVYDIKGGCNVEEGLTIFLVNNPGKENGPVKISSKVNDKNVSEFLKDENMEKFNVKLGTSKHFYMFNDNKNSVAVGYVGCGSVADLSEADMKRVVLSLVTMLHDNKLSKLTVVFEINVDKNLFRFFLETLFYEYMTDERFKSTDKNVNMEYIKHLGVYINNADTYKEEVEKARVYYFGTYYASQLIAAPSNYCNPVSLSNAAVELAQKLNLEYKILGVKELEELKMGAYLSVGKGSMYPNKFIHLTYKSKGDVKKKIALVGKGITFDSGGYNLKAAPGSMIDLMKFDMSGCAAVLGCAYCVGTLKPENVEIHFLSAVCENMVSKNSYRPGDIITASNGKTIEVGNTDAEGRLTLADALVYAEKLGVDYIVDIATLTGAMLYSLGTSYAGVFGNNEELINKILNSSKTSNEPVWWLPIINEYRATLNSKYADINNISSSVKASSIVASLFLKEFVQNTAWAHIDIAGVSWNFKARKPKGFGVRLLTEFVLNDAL

inhibition, inactive:
O=[N+]([O-])c1ccc(C[n+]2cccc3ccccc32)cc1 1.34%
O=C(CN1CCCCC1CO)c1ccc(OC(F)F)cc1 (stereo not drawn) 6.93%
Cc1cc(NC(=O)CSc2ncnc3c2cnn3-c2cccc(Cl)c2)no1 1.8%
CCn1cc(Br)c(C(=O)NC(C)c2ccccc2)n1 (stereo not drawn) -36.5%
Cc1csc(NC(=O)C2CCN(S(=O)(=O)c3ccc4c(c3)oc(=O)n4C)CC2)n1 8.23%
CC(C)(C)C(=O)N1N=C(c2cccc(NS(C)(=O)=O)c2)CC1c1cccs1 (stereo not drawn) 29.7%
O=C(CCNS(=O)(=O)c1cccs1)Nc1nccs1 -0.31%
O=C(Nc1n[nH]c(C2CCCCC2)n1)C1CCCCC1 -5.77%
Nc1n[nH]c(C2CCCCC2)n1 -1.74%
Nn1c(SCc2ccccc2F)nnc1-c1ccncc1 1.35%
CCOC(=O)c1sc(NC(=O)Cn2nnc3sc4c(c3c2=O)CCCC4)nc1C -3.69%
C=CCn1c(CNC(=O)c2ccco2)nnc1SCC(=O)Nc1cccc(F)c1 14.5%
Cn1c(CNC(=O)c2ccco2)nnc1SCC(=O)Nc1cccc(Br)c1 7.38%
CCCn1cnc2c(=S)nc(N)[nH]c21 16.6%
CC(C)c1ccc(-c2nc(N3CCCCCC3)nc3n[nH]c(N)c23)cc1 35.4%
c1ccc(-c2nnc(N3CCOCC3)nc2-c2ccccc2)cc1 5.71%
COc1ccc(-c2cc(C(F)(F)F)nc(N3CCOCC3)n2)cc1 4.95%
COc1ccc(N2CCN(c3nc(Cl)nc(N4CCOCC4)n3)CC2)cc1 11.3%
Nc1nc(N2CCOCC2)nc2ccccc12 -12%
CC(C)c1ccc(-c2nc(N3CCCC3)nc3n[nH]c(N)c23)cc1 27.7%
COCCNC(=S)NNc1ccccc1[N+](=O)[O-] 0.4%
CC(C)=NOc1nc(N2CCOCC2)nc(N2CCOCC2)n1 -6.17%
CCOC(=O)Cn1nnnc1CN(Cc1ccccc1)Cc1cc2cc(CC)ccc2[nH]c1=O -7.17%
CCOC(=O)c1sc(NC(=O)CC)c(C#N)c1C -11.2%
O=C(CN1C(=O)CCC1=O)Nc1ccc(Cc2ccc(NC(=O)CN3C(=O)CCC3=O)cc2)cc1 1.75%
COC(=O)c1ccc(C)c(NC(=O)Cn2cnc3ccccc3c2=O)c1 54.1%
O=C(Cn1cnc2cc([N+](=O)[O-])ccc2c1=O)Nc1ccc2c(c1)CCC2 25.1%
COc1ccc(NC(=O)Cn2cnc3ccccc3c2=O)cc1OC 14.4%
Cc1ccc(NC(=O)Cn2nnc3ccccc3c2=O)cc1 -0.57%
Cc1ccc(NC(=O)Cn2nnc3ccccc3c2=O)cc1C -2.19%
O=C(Cn1cnc2ccccc2c1=O)Nc1ccc2c(c1)OCCO2 5.1%
N#Cc1c(NC(=O)CSc2ccccn2)oc(-c2ccccc2)c1-c1ccccc1 3.85%
N#Cc1c(NC(=O)CCn2cnc3ccccc3c2=O)oc(-c2ccccc2)c1-c1ccccc1 -1.46%
